Screening results as filed in PubChem BioAssay.
Hits are enriched below; roughly 3.6% of the tested compounds scored in any of these assays.
AmpC inh no detg: inhibitors of E. coli AmpC beta-lactamase without detergent; P00811; AmpC nitrocefin hydrolysis, absorbance 480 nm, 0.0001% Triton; Potency, µM (doses to about 57.1 µM), hits mostly inhibitors; actives 0.52% (n = 330,000); note: nearly all actives have a fitted effect of over 20% in size
Target sequence (P00811 whole entry, looked up): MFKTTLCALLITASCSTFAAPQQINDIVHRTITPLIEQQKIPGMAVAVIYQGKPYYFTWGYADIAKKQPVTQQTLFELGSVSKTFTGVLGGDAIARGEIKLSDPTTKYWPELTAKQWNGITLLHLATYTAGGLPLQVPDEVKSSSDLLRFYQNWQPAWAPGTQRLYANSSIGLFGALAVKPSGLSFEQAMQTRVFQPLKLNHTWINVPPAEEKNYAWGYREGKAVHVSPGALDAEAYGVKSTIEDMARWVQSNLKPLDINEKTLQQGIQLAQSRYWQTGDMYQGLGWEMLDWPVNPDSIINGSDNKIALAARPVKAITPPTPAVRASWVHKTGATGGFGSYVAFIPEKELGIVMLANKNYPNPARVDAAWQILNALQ
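AmpC (5.3 nM in the dispensed reagent) in 20 mM phosphate pH 7.0 with 0.01% (detergent screen) or 0.0001% Triton X-100 was preincubated with compounds for 15 min at room temperature. Nitrocefin was then added from an 800 uM solution, and hydrolysis was followed at 480 nm.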
AmpC inh detg: AmpC beta-lactamase inhibition with detergent present. P00811. AmpC hydrolysis of nitrocefin, absorbance 480 nm, 0.01% Triton. Potency, µM (titrated, usually from 114 µM), hits mostly inhibitors. actives 0.041% (n = 370,000); note: nearly all actives have a fitted effect of over 25% in size
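20 mM phosphate pH 7.0 + 0.01% (detergent screen) or 0.0001% Triton X-100; 5.3 nM AmpC reagent; cpd preinc 15 min RT; nitrocefin (800 uM stock) to start; A480 q20 s × 4 min; Activity was normalised to no-enzyme and no-compound control wells.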
Giardia FBPA inh: inhibitors of Giardia lamblia fructose-1,6-bisphosphate aldolase. Potency, µM (titrated, usually from 59.6 µM), hits mostly inhibitors. purified Giardia FBPA. A8B2U2. actives 0.71% (n = 290,000); note: nearly all actives have a fitted effect of over 55% in size
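Giardia FBPA (40 nM reagent) was preincubated 10 min at RT with compound (up to 57.5 uM final), then substrate plus GAPDH/TPI/NAD/arsenate coupling system with diaphorase/resazurin was added; resorufin fluorescence (525/598 nm) was read after 20 min.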
Sm TGR inh: blocks Schistosoma mansoni thioredoxin glutathione reductase | Q962Y6 | purified TGR, DTNB reduction, TNB absorbance 405 nm | Potency, µM (doses to about 114 µM), usual class: inhibitors | actives 3% (n = 360,000) | AID 485364; note: nearly all actives have a fitted effect of over 60% in size
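First, TGR (20 nM dispensed) and NADPH were mixed with compound. Second, a 15 min room-temperature incubation followed. Third, further NADPH and then DTNB were added to start the reaction. Finally, TNB absorbance was monitored kinetically.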
A number is an active result; - = inactive; ? = inconclusive; . = no result given; [ ] = another dose, or the depositor's remark. Calls come from the whole dose curve; as a rule, active = well fitted curve in the direction sought with a large enough effect; inconclusive = small, poorly fitted or top-dose-only effect, or another doubt; inactive = no such curve, though single readings can be large; an effect the other way counts as inactive or inconclusive.

SMILES | AmpC inh no detg | AmpC inh detg | Giardia FBPA inh | Sm TGR inh
CO/N=C/C(c1ccc(Cl)nc1)S(=O)(=O)c1ccccc1 (configuration not stated) | - | - | - | 22.4µM
COc1ccc(C(C(=O)NCC2CCCO2)N(C(=O)CNC(=O)c2cccs2)c2ccc(C)cc2)cc1OC (configuration not stated) | - | - | - | -
CCn1c(SC2CCOC2=O)nnc1-c1ccc(Cl)cc1 (configuration not stated) | - | - | - | -
Cc1ccc(S(=O)(=O)N(CC(=O)O)Cc2ccco2)cc1 | - | - | - | ?
Cc1cc(Cl)ccc1Oc1ccccc1C(=O)CC#N | 4µM | - | - | -
CCN1C(=O)CC(c2ccco2)Sc2ccccc21 (configuration not stated) | - | - | - | 25µM
CCCC(=O)Nc1ccccc1C(=O)OCc1cc(=O)n2nc(C(C)C)sc2n1 | . | - | . | -
COc1ccc2c(c1)C1=NN(/C(C)=C\C(C)=O)C(c3ccccc3)C1CC2 (configuration not stated) | - | ? | ? | 56.2µM
CCOc1ccccc1Nc1nnc(SCC(=O)Nc2ccc3[nH]c(=O)[nH]c3c2)s1 | 17.8µM | - | - | -
CCn1cc(/C=C(\NC(=O)c2ccc(C)cc2)C(=O)NCCCn2ccnc2)c2ccccc21 | . | - | . | -
CCC(=O)NCC(c1cccs1)S(=O)(=O)c1ccc(C)cc1 (configuration not stated) | - | - | - | 89µM
CC(C)c1ccc(NC(=O)c2cc3sc(Cl)cc3n2C)cc1 | . | - | . | -
CCCCn1c(N)c(N(CC(C)C)C(=O)C2CCCN(C(=O)c3ccc(Cl)cc3)C2)c(=O)[nH]c1=O (configuration not stated) | - | - | . | -
CCOC(=O)C1CCCN(C(=O)CCCn2c(=O)c3cccn3c3cccnc32)C1 (configuration not stated) | - | - | . | -
CCN(C(=O)CCS(=O)(=O)c1cccc2nsnc12)c1cccc(C)c1 | - | - | - | ?
CC(C)(C)OC(=O)N[C@H](C(=O)OC(C)(C)C)c1ccc2c(c1)OCO2 | - | - | . | -
CC#CCN1c2ccccc2[C@]23C[C@@H](C(=O)OC)N(C(=O)c4cccs4)C2=NC(C(=O)OC)=C(C(=O)OC)[C@H]13 | . | . | -[12.9 µM] | .
COC(=O)c1ccc(NC(=O)Cc2coc3cc(C)ccc23)cc1 | . | - | . | -
CC1(C)CC(=O)C(C=Nc2cccnc2/N=C/C2=C(O)CC(C)(C)CC2=O)=C(O)C1 | - | - | - | 22µM
NC(Cc1ccc(O)c(O)c1)C(=O)O (configuration not stated) | . | . | 15.8µM | .
Cn1c(SCC(=O)N/N=C/c2cccs2)nc2ccccc21 | - | - | - | -
C=C(C)C(=O)NNc1ccccc1 | -[11.4 µM] | ? | - | 1.58µM
Cc1ccccc1C(=O)N1c2ncnn2C2(CCCCC2)[C@@H]2CCCC[C@@H]21 | . | - | . | -
CCOc1ccccc1OCC(=O)NCc1ccco1 | - | - | - | 20µM
CN1C(=O)C2CCCCN2c2ccc(C(=O)NCc3ccccc3Br)cc21 (configuration not stated) | . | - | . | -
SMILES | AmpC inh no detg | AmpC inh detg | Giardia FBPA inh | Sm TGR inh
CC(=O)N1CCc2cc(S(=O)(=O)NC(Cc3ccccc3)C(=O)O)ccc21 (configuration not stated) | - | - | . | -
O=C(c1cnccn1)N1CCCC(N2CCN(c3cccc(Cl)c3)CC2)C1 (configuration not stated) | - | - | . | 89.1µM
NC(=O)c1nsc(C(=O)N(c2cccc(F)c2)C(C(=O)NCC2CCCO2)c2c[nH]c3ccccc23)c1N (configuration not stated) | - | - | - | 18µM
CC(Oc1ccccc1)C(=O)Nc1nnc(S(=O)(=O)Nc2ccccc2)s1 (configuration not stated) | - | ? | - | -
COc1ccc(C(=O)COC(=O)CCN=C2NS(=O)(=O)c3ccccc32)c(OC)c1 | - | - | . | -
Cc1ccc(Nc2nc(N)nc(N)c2S(=O)(=O)c2ccccc2)cc1 | . | - | . | -
Cc1ccc(S(=O)(=O)Cn2nnnc2C(C)N2CCN(C(=O)c3ccco3)CC2)cc1 (configuration not stated) | - | - | - | 45µM
O=Cc1sc(=O)n(Cc2cccc(C(=O)O)c2)c1Cl | - | - | - | -
O=C1NC(=O)N(Cc2ccco2)C(=O)/C1=C/c1ccc(-c2cccc([N+](=O)[O-])c2)o1 | 35µM | ? | - | 40µM
COc1ccc(C2=C(c3ccc(OC)c(OC)c3)CN3CCCCC3C2)cc1 (configuration not stated) | - | . | . | .
CCOC(=O)c1cccc(NC(=O)NCc2ccc3c(c2)CCN3C(=O)CC)c1 | . | - | . | -
O=C1NC(=O)/C(=C/c2ccc(-c3cccc([N+](=O)[O-])c3)o2)S1 | - | - | ? | -
Cc1cc2c(c(=O)n1Cc1cccnc1)C(Cc1ccccc1)C(C#N)=C(N)O2 (configuration not stated) | - | - | - | -
O=S1(=O)c2ccccc2N=NN1Cc1ccc(Cl)cc1 | - | - | - | 2.5µM
COC(=O)c1ccc(CS(=O)(=O)c2ccc(C)cc2)o1 | - | - | - | 11µM
O=C(O)Cc1ccc(C(=O)CSc2ccccc2)s1 | ? | - | - | 20µM
O=C(O)CSCCCC(=O)Nc1ccc(Br)cc1 | - | ? | - | -
CCOC(=O)CSc1nnc(-c2ccco2)n1-c1ccccc1 | - | - | - | 22µM
CC(=O)Nc1ccc(-n2c(CCC(=O)O)ccc2-c2ccc(Br)cc2)cc1 | . | - | . | 35.5µM
CN(C)c1cccc2c(/C=N/O)ccc(N(C)C)c12 | -[11.4 µM] | ? | - | -
O=C(CSc1nc(-c2ccccc2)nc2c1Cc1ccccc1O2)Nc1ccc(C(=O)O)cc1 | - | ? | - | -
COC(=O)C1=C(C)NC(=O)/C1=C\c1ccc2c(c1)OCO2 | - | ? | - | 35.5µM
CCN(CC)CCn1c(NC(=O)c2ccccc2O)nc2ccccc21 | - | ? | - | 44.7µM
COc1ccc(CC(=O)N/N=C/c2ccc(-c3cccc(C(=O)O)c3)o2)cc1OC | - | - | - | -
COc1cc2c(C#CCO)c(-c3ccc(C#N)cc3)oc(=O)c2cc1OC | - | . | . | .
SMILES | AmpC inh no detg | AmpC inh detg | Giardia FBPA inh | Sm TGR inh
CN(C)c1cccc2c(C=C(C#N)C#N)ccc(N(C)C)c12 | - | - | - | 25µM
Cc1ccc(/C=N/NC(=O)CSc2nc3ccccc3n2C)s1 | - | ? | 4µM | -
CN(C)S(=O)(=O)c1ccc2c(c1)/C(=C/c1cc3c([nH]1)CCCC3)C(=O)N2 | - | ? | - | 50µM
O=C1C2C(C(=O)N1/N=C/c1ccc(N3CCCCC3)o1)C1C=CC2C12CC2 (configuration not stated) | - | - | ? | 4µM
O=S(=O)(NC(=S)NC1CCCCC1)c1ccc(Br)cc1 | - | - | - | 22µM
Cc1ccc(/C=c2/sc3n(c2=O)CCCN=3)o1 | - | ? | ? | 11µM
CCOC(=O)c1ccc(-n2c(CN(CC)CC)nc3ccc([N+](=O)[O-])cc3c2=O)cc1 | - | - | - | 11µM
O=C(CCc1ccc(S(=O)(=O)NCCc2ccccc2)cc1)NCc1ccco1 | - | - | - | 45µM
Cc1ccc2nc(NC(=S)NC(=O)c3ccco3)sc2c1 | - | - | - | ?
